Laboratory results as given in the supplement of paper PMC10127200.
Where a name gives a salt, the structure may show the parent alone.

What follows are compounds tested on A549 (assay: Euclidean distance of Cell Painting phenotypic profile (signed KS, 77 features) to DMSO centroid (dimensionless distance); 5 or 10 uM (library dependent); higher = stronger phenotypic change vs DMSO (phenoactivity)). Settings: 48 h.
How it was run: (§1)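 Phenoactivity is computed as Euclidean distance to the median vehicle profile. The profiles, drawn from 77 Harmony features scored as signed Kolmogorov-Smirnov statistics versus same-plate vehicle wells, were corrected for plate position, correlation-weighted and replicate-averaged at the top dose. Stained cells were imaged confocally at 20X (9 fields/well) after 48 h with library compounds at 10 or 5 uM, 0.1% DMSO final, in five cancer lines and a healthy fibroblast line.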

| Compound | Euclidean distance |
| --- | --- |
| COC(=O)CCc1ccc(OCC(O)CNC(C)C)cc1 (stereo not given) [Esmolol HCl] | 0.415 |
| c1ccc(C2CN3CCSC3=N2)cc1 (stereo not given) [Tetramisole HCl] | 0.708 |
| N#C[C@@H]1C[C@@H]2C[C@@H]2N1C(=O)[C@@H](N)C12CC3CC(CC(O)(C3)C1)C2 [Saxagliptin hydrate] | 0.951 |
| CN(C(=O)c1ccc(F)cc1C(F)(F)F)C1CCN(c2nnc(-c3ccnn3C)c3ccccc23)CC1 | 0.959 |
| COC(=O)C1=C(C#N)NC(C)=C(C(=O)OC(C)C)C1c1cccc([N+](=O)[O-])c1 (stereo not given) [Nilvadipine] | 0.818 |
| CCC(NC(C)C)C(O)c1ccc(O)c(O)c1 (stereo not given) [Isoetharine Mesylate] | 0.789 |
| CC12CCC(CC1)C(C)(C)O2 [Eucalyptol] | 0.614 |
| Cc1nnc(C(=O)NC(C)(C)c2nc(C(=O)NCc3ccc(F)cc3)c(O)c(=O)n2C)o1 [Raltegravir (MK-0518)] | 0.695 |
| Cc1c(OCC(F)(F)F)ccnc1C[S+]([O-])c1nc2ccccc2[nH]1 (stereo not given) [Lansoprazole] | 2.3 |
| C[C@@H](O)[C@H]1C(=O)N2C(C(=O)O)=C(S[C@@H]3CN[C@H](C(=O)Nc4cccc(C(=O)O)c4)C3)[C@H](C)[C@H]12 [Ertapenem sodium] | 0.953 |
| C=CCc1ccc(O)c(-c2cc(CC=C)ccc2O)c1 [Magnolol] | 0.915 |
| O=c1c(-c2ccc(O)cc2)coc2cc(O[C@@H]3O[C@H](CO)[C@@H](O)[C@H](O)[C@H]3O)ccc12 [Daidzin] | 0.784 |
| Nc1[nH]cnc2ncnc1-2 [Adenine HCl] | 0.466 |
| OCCOCCN1CCN(C2=Nc3ccccc3Sc3ccccc32)CC1 [Quetiapine] | 0.671 |
| C=C(C)[C@@H]1CC=C(CO)CC1 [Perillyl alcohol] | 0.815 |
| CC(C)n1c(/C=C/C(O)CC(O)CC(=O)O)c(-c2ccc(F)cc2)c2ccccc21 (stereo not given) [Fluvastatin Sodium] | 2.4 |
| C=C1C(=O)O[C@@H]2/C=C(\C)CC/C=C(\C)CC[C@@H]12 [Costunolide] | 0.924 |
| CCCCC1(COC(=O)CCC(=O)O)C(=O)N(c2ccccc2)N(c2ccccc2)C1=O [Suxibuzone] | 0.893 |
| O=C(/C=C/C=C/c1ccc2c(c1)OCO2)N1CCCCC1 [Piperine] | 0.714 |
| CC(C)C(=O)Nc1ccc([N+](=O)[O-])c(C(F)(F)F)c1 [Flutamide] | 0.771 |
| CN[C@@H]1CCc2[nH]c3ccc(C(N)=O)cc3c2C1 [Frovatriptan Succinate] | 0.718 |
| COc1ccc2cc3[n+](cc2c1OC)CCc1cc2c(cc1-3)OCO2 [Berberine chloride] | 1.36 |
| CN1c2ccccc2C(=O)N2CCc3c([nH]c4ccccc34)C21 (stereo in doubt) [Evodiamine] | 2.85 |
| CCN(CC)CCOc1ccc(C(=C(Cl)c2ccccc2)c2ccccc2)cc1 [Clomifene citrate] | 3.99 |
| C[C@H](CCC(=O)O)[C@H]1CC[C@H]2[C@@H]3[C@@H](O)C[C@@H]4C[C@H](O)CC[C@]4(C)[C@H]3CC[C@]12C [Ursodiol] | 0.853 |
| COc1ccc(CN(CCN(C)C)c2ccccn2)cc1 [Pyrilamine Maleate] | 0.864 |
| Cc1ccccc1C(OCCN(C)C)c1ccccc1 (stereo not given) [Orphenadrine Hydrochloride] | 1.11 |
| NCCCC(N)(C(=O)O)C(F)F (stereo not given) [Eflornithine hydrochloride hydrate] | 1.26 |
| CCOC(=O)c1ncn2c1CN(C)C(=O)c1cc(F)ccc1-2 [Flumazenil] | 0.73 |
| C[C@]12C=CC(=O)C=C1CC[C@H]1[C@@H]3C[C@@H](O)[C@](O)(C(=O)CO)[C@@]3(C)C[C@H](O)[C@@]12F [Triamcinolone] | 1.88 |

Each compound was assayed on FB in the same assay as above. Settings: 48 h.
How it was run: as §1

| Compound | Euclidean distance |
| --- | --- |
| CNC(=O)c1c(C)oc2cc(Oc3ncnc4cc(OC)c(OC)cc34)ccc12 [Fruquintinib] | 2.06 |
| CCOC(=O)N[C@@H]1CC[C@@H]2[C@@H](C1)C[C@H]1C(=O)O[C@H](C)[C@H]1[C@H]2/C=C/c1ccc(-c2cccc(F)c2)cn1 [Vorapaxar] | 2.37 |
| CC(C)(C)CC(C)(C)c1ccc(O)c(Cc2ccc(Cl)cc2Cl)c1 [Clofoctol] | 1.21 |
| COc1ccc2cc1Oc1ccc(cc1)C[C@H]1c3cc(c(OC)cc3CCN1C)Oc1c(OC)c(OC)cc3c1[C@H](C2)N(C)CC3 [Tetrandrine] | 2.97 |
| CNC(=O)c1cc(COc2nnc(Nc3ccc(Cl)cc3)c3ccoc23)ccn1 [Telatinib] | 2.01 |
| CC(C)Oc1ccc(-c2nn([C@@H](C)c3oc4ccc(F)cc4c(=O)c3-c3cccc(F)c3)c3ncnc(N)c23)cc1F [umbralisib (TGR-1202)] | 1.9 |
| C=CC(=O)N1CC/C(=C\c2ccc(F)c([N+](=O)[O-])c2)C(=O)/C(=C/c2ccc(F)c([N+](=O)[O-])c2)C1 | 5.74 |
| NC(=O)c1nc(F)cnc1O [Favipiravir (T-705)] | 0.835 |
| Cn1ccnc1S [Methimazole] | 2.81 |
| CCCCCCCCCC(=O)N[C@@H](Cc1c[nH]c2ccccc12)C(=O)N[C@H](CC(N)=O)C(=O)N[C@@H](CC(=O)O)C(=O)N[C@@H]1C(=O)NCC(=O)N[C@@H](CCCN)C(=O)N[C@@H](CC(=O)O)C(=O)N[C@H](C)C(=O)N[C@@H](CC(=O)O)C(=O)NCC(=O)N[C@H](CO)C(=O)N[C@@H]([C@H](C)CC(=O)O)C(=O)N[C@@H](CC(=O)c2ccccc2N)C(=O)O[C@@H]1C [Daptomycin] | 0.795 |
| COC(=O)CCc1ccc(OCC(O)CNC(C)C)cc1 (stereo not given) [Esmolol HCl] | 0.525 |
| c1ccc(C2CN3CCSC3=N2)cc1 (stereo not given) [Tetramisole HCl] | 1.19 |
| N#C[C@@H]1C[C@@H]2C[C@@H]2N1C(=O)[C@@H](N)C12CC3CC(CC(O)(C3)C1)C2 [Saxagliptin hydrate] | 0.817 |
| CN(C(=O)c1ccc(F)cc1C(F)(F)F)C1CCN(c2nnc(-c3ccnn3C)c3ccccc23)CC1 | 1.03 |
| COC(=O)C1=C(C#N)NC(C)=C(C(=O)OC(C)C)C1c1cccc([N+](=O)[O-])c1 (stereo not given) [Nilvadipine] | 1.19 |
| CCC(NC(C)C)C(O)c1ccc(O)c(O)c1 (stereo not given) [Isoetharine Mesylate] | 1.18 |
| CC12CCC(CC1)C(C)(C)O2 [Eucalyptol] | 0.855 |
| Cc1nnc(C(=O)NC(C)(C)c2nc(C(=O)NCc3ccc(F)cc3)c(O)c(=O)n2C)o1 [Raltegravir (MK-0518)] | 1.11 |
| Cc1c(OCC(F)(F)F)ccnc1C[S+]([O-])c1nc2ccccc2[nH]1 (stereo not given) [Lansoprazole] | 0.815 |
| C[C@@H](O)[C@H]1C(=O)N2C(C(=O)O)=C(S[C@@H]3CN[C@H](C(=O)Nc4cccc(C(=O)O)c4)C3)[C@H](C)[C@H]12 [Ertapenem sodium] | 0.956 |

| Compound | Euclidean distance |
| --- | --- |
| C=CCc1ccc(O)c(-c2cc(CC=C)ccc2O)c1 [Magnolol] | 0.817 |
| O=c1c(-c2ccc(O)cc2)coc2cc(O[C@@H]3O[C@H](CO)[C@@H](O)[C@H](O)[C@H]3O)ccc12 [Daidzin] | 0.914 |
| Nc1[nH]cnc2ncnc1-2 [Adenine HCl] | 1.18 |
| OCCOCCN1CCN(C2=Nc3ccccc3Sc3ccccc32)CC1 [Quetiapine] | 0.864 |
| C=C(C)[C@@H]1CC=C(CO)CC1 [Perillyl alcohol] | 0.953 |
| CC(C)n1c(/C=C/C(O)CC(O)CC(=O)O)c(-c2ccc(F)cc2)c2ccccc21 (stereo not given) [Fluvastatin Sodium] | 3.84 |
| C=C1C(=O)O[C@@H]2/C=C(\C)CC/C=C(\C)CC[C@@H]12 [Costunolide] | 1.01 |
| CCCCC1(COC(=O)CCC(=O)O)C(=O)N(c2ccccc2)N(c2ccccc2)C1=O [Suxibuzone] | 1.12 |
| O=C(/C=C/C=C/c1ccc2c(c1)OCO2)N1CCCCC1 [Piperine] | 1.06 |
| CC(C)C(=O)Nc1ccc([N+](=O)[O-])c(C(F)(F)F)c1 [Flutamide] | 1.09 |
| CN[C@@H]1CCc2[nH]c3ccc(C(N)=O)cc3c2C1 [Frovatriptan Succinate] | 0.896 |
| COc1ccc2cc3[n+](cc2c1OC)CCc1cc2c(cc1-3)OCO2 [Berberine chloride] | 2.07 |
| CN1c2ccccc2C(=O)N2CCc3c([nH]c4ccccc34)C21 (stereo in doubt) [Evodiamine] | 1.59 |
| CCN(CC)CCOc1ccc(C(=C(Cl)c2ccccc2)c2ccccc2)cc1 [Clomifene citrate] | 3.36 |
| C[C@H](CCC(=O)O)[C@H]1CC[C@H]2[C@@H]3[C@@H](O)C[C@@H]4C[C@H](O)CC[C@]4(C)[C@H]3CC[C@]12C [Ursodiol] | 1.04 |
| COc1ccc(CN(CCN(C)C)c2ccccn2)cc1 [Pyrilamine Maleate] | 1.11 |
| Cc1ccccc1C(OCCN(C)C)c1ccccc1 (stereo not given) [Orphenadrine Hydrochloride] | 0.736 |
| NCCCC(N)(C(=O)O)C(F)F (stereo not given) [Eflornithine hydrochloride hydrate] | 1.21 |
| CCOC(=O)c1ncn2c1CN(C)C(=O)c1cc(F)ccc1-2 [Flumazenil] | 1.11 |
| C[C@]12C=CC(=O)C=C1CC[C@H]1[C@@H]3C[C@@H](O)[C@](O)(C(=O)CO)[C@@]3(C)C[C@H](O)[C@@]12F [Triamcinolone] | 1.81 |
